Results on 22 compounds are retold here after PubChem BioAssay (EPA / NIEHS).

The structures appear in SMILES notation. Values joined by “and” are separate entries in the source; they are usually repeats but may differ in a detail not shown here. Equal values may be shown once. Records with an inconclusive call do not appear. Some structures have more than one record in an assay (separate samples or runs), and their calls can disagree. Active and inactive are the calls of the source. How the source made its calls: active means hit-call score of the fitted dose curve at least 0.9, where 1 is the maximum; inconclusive means response in the unintended direction; inactive means score below 0.9.

The subject of the first assay is DIO3 (gene 1735). Nature of the assay: CCTE_GLTED_hDIO3: CCTE's human Deiodinase 3 (DIO3) Inhibition Assay, Great Lakes Toxicology and Ecology Division (GLTED) Lab (AID 2284055).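 Further: potency is for inhibition seen as loss of released iodide signal.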 In a few lines: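 Human DIO3 from an adenovirus expression system is incubated 3 h with test chemical. Released iodide is quantified by Sandell-Kolthoff absorbance, in triplicate plates. Loss of signal is fitted relative to DMSO.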
As for `O=S(=O)(O)c1ccccc1C=Cc1ccc(-c2ccc(C=Cc3ccccc3S(=O)(=O)O)cc2)cc1`, the AC50 (in general, the concentration giving half of the maximal activity seen) was 100 µM (active). Take `CCCCCCCC/C=C\CCCCCCCC(=O)O`: the AC50 is 29.8 µM (active). Regarding `CC/C=C\C/C=C\C/C=C\CCCCCCCC(=O)O`, the half-maximal activity concentration (AC50) is 13.1 µM (active).

Regarding `CCCCC/C=C\C/C=C\CCCCCCCC(=O)OC`, the AC50 was 16.8 µM (active). Still for that read-out and setting: with `CC(C)C1=CC2=CC[C@@H]3[C@](C)(CCC[C@@]3(C)C(=O)O)[C@H]2CC1` the figure was 79.8 µM (active). Still for that read-out and setting: with `Oc1ccc(Cl)cc1Cc1cc(Cl)ccc1O` the figure was 57.3 µM (active); with `CC=C1CC2C=CC1C2` (stereo unspecified), 47.9 µM (active); with `Cc1ccc(N/N=c2\c(=O)cc/c(=N/Nc3ccc(S(=O)(=O)O)cc3)c2=O)c(C)c1`, 114 µM (active). The same measure, in the same setting: for `CCCCCCCC/C=C\CCCCCCCC(=O)OCCO` the value was 14 µM (active).

With `CCN(CCC#N)c1ccc(N=Nc2c(Cl)cc([N+](=O)[O-])cc2Cl)cc1`, the AC50 was 63.7 µM (active).

In the case of `CCCCCCCCCCCCCOP(=O)(O)O`, the half-maximal activity concentration (AC50) was 12 µM (active).

As for `O=S1(=O)OC(c2ccc(O)cc2)(c2ccc(O)cc2)c2ccccc21`, the concentration at half-maximal activity (AC50) is 100 µM (active). `O=C(C=Cc1ccccc1)OCc1ccccc1`: the AC50 is 5.5 µM (active). Still for that read-out and setting: with `CCCCCCCC[N+](C)(CCCCCCCC)CCCCCCCC` the figure was 3.85 µM (active).

Tested on in the next assay: not listed separately
Description: CCTE_Shafer_MEA_dev_LDH: CCTE's Lactate Dehydrogenase Assay for Cytotoxicity in the Neural Network Formation Assay, Shafer Lab (AID 2284068).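 Further: exposure for twelve days from plating with re-dosing on DIV 5 and 9.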 In a few lines:
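Rat cortical primary neurons, MEA culture; dosing day 0–12, full medium plus compound exchange DIV 5, 9. Read-out: LDH enzyme activity, spectrophotometric. DMSO = negative control/baseline; signal loss → cytotoxicity.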
Regarding `CN(C)c1ccc(C(=N)c2ccc(N(C)C)cc2)cc1`, the AC50 is 3.2 µM (active).

With `N[C@H]1C(O)O[C@H](CO)[C@H](O)[C@@H]1O` (stereo partly specified), the half-maximal activity concentration (AC50) is 15 µM (active).

With `c1ccc2c(c1)ccc1cc3c(ccc4ccccc43)cc12`, the compound was called inactive.

Regarding `Nc1ncn([C@@H]2O[C@H](CO)[C@@H](O)[C@H]2O)c(=O)n1`, the half-maximal activity concentration (AC50) was 5.16 µM (active) and the compound was called inactive.

Tested on in a further assay: not listed separately
Description: CCTE_Shafer_MEA_acute_AB: CCTE's Alamar Blue Assay for Cytotoxicity in the Neural Acute Assay, Shafer Lab (AID 2284069).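 Further: active compounds lower the viability signal compared with DMSO wells.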 In outline: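 Read-out: resazurin fluorescence (ex 544, em 590 nm) after CTB reagent at 1:6 dilution in fresh media. Cells: primary rat cortical neuron networks, DIV 13 or 15, chemically exposed on MEA plates; DMSO as negative control/baseline.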
For `O=C(c1ccc(O)cc1)c1ccc(O)cc1O`, the result was inactive. The same measure, in the same setting: for `Nc1ccc(N)c(Cl)c1` the value was “inactive”.

`CO[Si](OC)(OC)c1ccccc1`: the result was inactive.

Tested on in another assay: not listed separately
Nature of the assay: CCTE_Shafer_MEA_dev_AB: CCTE's Alamar Blue Assay for Cytotoxicity in the Neural Network Formation Assay, Shafer Lab (AID 2284083).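 Further: resazurin reduction fluorescence as viability of cultured neurons; twelve days of exposure from plating with re-dosing on DIV 5 and 9.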 In outline: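 Rat cortical primary cultures, 1.5 x 10^5 cells/well on MEA; continuous compound exposure over 12 days of network development, re-dosed with full medium change DIV 5 and 9. Alamar Blue fluorescence; loss of signal = cytotoxicity vs DMSO baseline.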
(In general: Resazurin is reduced to fluorescent resorufin, in cell work by metabolically active cells.)
For the compound `CN(C)c1ccc(C(=N)c2ccc(N(C)C)cc2)cc1`, the AC50 is 4.33 µM (active).

Take `N[C@H]1C(O)O[C@H](CO)[C@H](O)[C@@H]1O` (stereo partly specified): the half-maximal activity concentration (AC50) was 2.98 µM (active). In the case of `CCOC(F)(F)C(F)(F)C(F)(F)C(F)(F)F`, the compound was called inactive.

On to `Nc1ncn([C@@H]2O[C@H](CO)[C@@H](O)[C@H]2O)c(=O)n1`, for which the AC50 was 5 nM (active) and 15 µM (active).
